# Screening results (PubChem)
# In the library only some 12% were active in any assay of this set; here they are far more common.
# BAZ2B block – BAZ2B (human) inhibition; Q9UIF8; AlphaScreen BAZ2B-H3K14Ac peptide displacement; Potency, µM (top dose mostly 114 µM), inactives show at the top dose activity change, negative = inhibition, usual class: inhibitors; hit rate 4.4% among 360,000; AID 504333; note: % is set by controls: 0 for no effect and ±100 for the full control effect; nearly all actives have a fitted effect of over 60% in size
#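 AlphaScreen displacement: compounds (up to 110uM) incubated 30 min at room temperature with a preformed 50 nM BAZ2B/50 nM biotinylated H3K14Ac peptide complex in PBS pH 7.4 with Tween-20. Donor and acceptor beads at 10 ug/mL final added, 20 min light-protected before reading.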
# G9a block – inhibitors of human histone lysine methyltransferase G9a. Q96KQ7. G9a H3K9 monomethylation, AlphaScreen, 2 h. Potency, µM (titrated, usually from 102 µM), for inactives: at the highest dose activity, negative = inhibition, usual class: inhibitors. hit rate 8.8% among 350,000. AID 504332; note: % is set by controls: 0 for no effect and ±100 for the full control effect; nearly all actives have a fitted effect of over 75% in size
# Target sequence (Q96KQ7 913-1193 limits assumed): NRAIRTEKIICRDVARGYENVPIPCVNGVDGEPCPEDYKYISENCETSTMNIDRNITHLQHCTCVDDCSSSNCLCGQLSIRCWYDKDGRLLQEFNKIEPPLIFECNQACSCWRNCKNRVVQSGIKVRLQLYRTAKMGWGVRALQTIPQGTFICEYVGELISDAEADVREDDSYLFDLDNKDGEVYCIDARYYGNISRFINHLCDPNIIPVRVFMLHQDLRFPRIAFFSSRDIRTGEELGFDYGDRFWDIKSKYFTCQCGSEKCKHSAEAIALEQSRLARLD
#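 Enzyme 20 nM + cpd, 15 min RT; add b-H3K9 pep 500 nM / SAM 20 uM; 2 h RT; anti-H3K9me1 Ab 0.5 ug/mL + SA donor / anti-rabbit acceptor beads 20 ug/mL each, 10 min; AlphaScreen read.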
# Sfp PPTase inh – Sfp phosphopantetheinyl transferase inhibition | Q9F4F7 | Biochemical Sfp PPTase activity, qHTS | Potency, µM, inactives show largest response in the series, negative = inhibition, hits mostly inhibitors | hit rate 3.5% among 310,000;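 note: the enzyme is Sfp with the accession as filed and its product quenches rhodamine fluorescence; 0% = enzyme reaction without inhibitor and -100% = no enzyme wells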
#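 Buffer: 50 mM Hepes-Na pH 7.6, 10 mM MgCl2, 0.01% Nonidet P-40, 0.01% BSA. Enzyme 15 nM, pre-exposed to compound 15 min; substrates then added and fluorescence change tracked over 30 min.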
# HP1b binding inh – inhibitors of HP1-beta chromodomain binding to methylated histone tails; AlphaScreen HP1-beta / biotin-H3K9me3 peptide binding; Potency, µM (doses to about 114 µM), for inactives: at the highest dose activity change, negative = inhibition, hits mostly inhibitors; hit rate 0.56% among 390,000; AID 540317; note: nearly all actives have a fitted effect of over 70% in size
# Target sequence (P83916 whole entry, looked up): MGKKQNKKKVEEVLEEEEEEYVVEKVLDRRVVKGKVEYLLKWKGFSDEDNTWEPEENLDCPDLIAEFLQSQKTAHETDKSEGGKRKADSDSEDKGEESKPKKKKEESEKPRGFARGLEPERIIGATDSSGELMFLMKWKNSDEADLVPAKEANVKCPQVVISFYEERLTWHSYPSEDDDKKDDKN
#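 HP1-beta protein (50 nM final) preincubated 30 min at room temperature with biotinylated H3(1-18)K9me3 peptide (50 nM) in PBS pH 7.4, 0.01% Tween-20, then compound added for 30 min. AlphaScreen streptavidin donor/nickel chelate acceptor beads (10 ug/mL final), 30 min dark, luminescence read.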
# JMJD2A Tudor – inhibitors of human JMJD2A Tudor domain | Potency, µM (titrated, usually from 114 µM), without a hit: at the top dose activity change, negative = inhibition, actives largely listed as inhibitors | AlphaScreen JMJD2A-Tudor / H3K4me3 peptide binding | hit rate 4.4% among 390,000 | O75164; note: % is set by controls: 0 for no effect and ±100 for the full control effect; nearly all actives have a fitted effect of over 50% in size
# * = called active by the depositor; u = inconclusive; x = not tested or not shown; [ ] = dose if it differs, or a comment. Calls come from the whole dose curve; as a rule, active = well fitted curve in the direction sought with a large enough effect; inconclusive = small, poorly fitted or top-dose-only effect, or another doubt; inactive = no such curve, though single readings can be large; an effect the other way counts as inactive or inconclusive. Potency is the fitted concentration of half-maximal effect.
SMILES,BAZ2B block,G9a block,Sfp PPTase inh,HP1b binding inh,JMJD2A Tudor
O=C(CSc1nncs1)Nc1ccc2[nH]c(=O)[nH]c2c1,0%,11µM*,x,31%,-15%
COc1cc(/C=C/C(=O)c2ccc(C)cc2)ccc1OCC#N,-28%,u,-12%,6%,-28%
CC1(C)CC(=O)C(Sc2ccccc2[N+](=O)[O-])=C(O)C1,u,50µM*,u,26%,-23%
O=C(/C=C/c1ccc(Br)o1)NC(c1ccccc1)c1ccccc1,-37%,18µM*,20µM*,u,u
O=C(O)c1ccc(COc2ccc3ccccc3c2/C=C2/NC(=O)N(Cc3ccc(F)cc3)C2=O)cc1,28µM*,u,71µM*,u,20µM*
COc1cc(/C=N/NC(=O)c2sc(N)c(C#N)c2C)cc(Br)c1O,-7%,22%[59 µM],5%,28%,-9%
CCCN1C(=O)c2ccc(C(=O)Nc3ccc4c(c3)OCO4)cc2C1=O,-4%,4%,5%,28%,-6%
O=C(c1nc(-c2ccccc2)n(-c2ccccc2)n1)N1CCN(S(=O)(=O)c2ccccc2)CC1,u,u,-6%,-15%,71µM*
COc1ccc(NC(=O)C2CCCN(CCCc3ccccc3)C2)cc1OCC(C)C (centres undefined),u,x,-2%,6%,u
Cc1cc2c(cc1C)N(C(=O)CCl)CCN2C(=O)CCl,x,x,x,30%,40µM*
Nc1nonc1-n1nnc(C(=O)N/N=C/c2cccc(O)c2)c1CN1CCCC1,-19%,45µM*,0%,31%,-7%
CC(C)(C)c1cc(C(=O)O)n[nH]1,u,13µM*,-23%,-5%,50µM*
CCOc1c(C)cc(S(=O)(=O)NCc2ccccn2)c(C)c1C,13%,x,17%,27%,u
Cc1ccc(C(=O)Nc2c(N)nc(SCC(=O)NCC3CCCO3)[nH]c2=O)cc1 (centres undefined),-1%,x,-2%,27%,-1%
Cc1cccc(NC(=O)NNC(=O)c2sccc2-n2cccc2)c1,u,-5%,9%,19%,-30%
COc1ccc(CNC(=O)c2sc(=S)n(-c3ccc(OC)cc3)c2N)cc1,u,u,20µM*,u,u
CCCSc1nc(N)c2c3c(sc2n1)CN(C)CC3,0%,-46%[12.7 µM],3%,40%,-14%
CCCCNC(=S)NCCCN(Cc1ccc(Cl)c(Cl)c1)c1ccc(Br)cn1,x,x,x,x,-30%
O=C(Nc1cc(Cl)ccc1-n1cncn1)c1ccc([N+](=O)[O-])o1,-32%,50µM*,x,-13%,-30%
CCCc1cc(CNC(=O)C2CCC(=O)N(Cc3ccccc3F)C2)on1 (centres undefined),-1%,54%,19%,34%[57 µM],5%
CC(C)CC(=O)NC(=S)Nc1ccc(S(=O)(=O)NC(C)(C)C)cc1,-4%,-15%[59 µM],-2%,10%,-9%
c1ccc2c(CSCCc3ccncc3)cccc2c1,-19%[57.1 µM],-13%,50µM*,25%,-16%
CCOC(=O)c1cc(-c2ccc(F)cc2)n(CC(=O)NC2CCCCC2)c1C,7%,0%[59 µM],x,-15%,-5%
Cc1ccccc1NC(=O)c1sc2nc(-c3cc4ccccc4oc3=O)[nH]c(=O)c2c1C,-2%,0%[59 µM],x,47%,0%
O=C(C[n+]1cc(-c2ccc(F)cc2)n2c1CCC2)Nc1nc(-c2ccc(F)cc2)cs1,-10%,-3%[59 µM],-14%,-5%,-21%
SMILES,BAZ2B block,G9a block,Sfp PPTase inh,HP1b binding inh,JMJD2A Tudor
O=C(CN1CCCC1c1cccs1)Nc1cc(S(=O)(=O)N2CCCCC2)ccc1Cl (centres undefined),x,x,x,26%,-10%
CCN(CC)c1ncnc2sc(C(=O)N3CCN(c4ccc(OC)cc4)CC3)c(C)c12,-2%,14µM*,-10%,-8%,u
CCc1ccc(NC(=O)C/C(C)=N/NC(=O)OCc2ccc(OC)cc2)cc1,0%,16%,-3%,27%,-12%
O=C(CSc1nc2ccccc2[nH]1)c1ccc(Cl)s1,-3%,u,-8%,2%,-18%
Cc1ccc(C)c(NC(=O)CN2C(=O)C(C)(C)c3ccccc32)c1,6%,5%[59 µM],x,27%[57 µM],-4%
NC(=O)c1ccc(Oc2ccc(Cl)c3ccccc23)c([N+](=O)[O-])c1,-6%,-9%[59 µM],0%,17%,0%
Cc1cccc(NC(=O)c2ccc(S(=O)(=O)N3CC(C)OC(C)C3)cc2)n1 (centres undefined),9%,2%,x,3%,-22%
Brc1ccc2c(c1)C(c1cccs1)=NNC(c1cccnc1)=N2,4%,12%,13%,20%,-25%
CCN(c1ccccc1)S(=O)(=O)c1ccc(OC)c(NC(=O)C2CCC2)c1,x,x,x,13%,-6%
COc1ccc2[nH]c3c(c2c1)CCN1C(=O)C(CC(=O)NCC24CC5CC(CC(C5)C2)C4)C[C@H](C(=O)N2CCOCC2)[C@@]31CCC1CCCC1 (some centres undefined),x,x,x,-6%,40µM*
Cc1ccc(S(=O)(=O)N/N=C2/CCCCC2C2CCCCC2)cc1[N+](=O)[O-] (centres undefined),-2%,u,-7%,u,28µM*
Cc1ccc(/C(O)=C2\C(=O)C(=O)N(C)C2c2ccc(Br)cc2)cc1 (centres undefined),3%,u,11%,10%,-20%
O=C(O)CN1C(=O)/C(=C/c2ccsc2)SC1=S,79µM*,32µM*,u,23%,-12%
COC(=O)CSc1nc2cc(OC)ccc2n1C,-26%,71µM*,-6%,24%,-9%
CN1CCN(C(c2ccccc2)c2ccccc2)CC1,-2%,11%[21.5 µM],-6%,24%,-13%
Cc1ccc(/C(O)=C2/C(=O)C(=O)OC2c2ccc(Cl)cc2)cc1 (centres undefined),-29%[57.1 µM],u,2%,-8%,79µM*
C#CCOCCOCCOCCNc1nc(N2CCN(C(=O)[C@H](CCCN=C(N)N)n3cc(C(N)[C@@H](C)CC)nn3)CC2)nc(N2CCN(C(=O)[C@H](CCCCN)n3cc([C@@H](N)[C@H](C)CC)nn3)CC2)n1 (some centres undefined),x,x,x,35%,-30%
CC(=O)Nc1ccc(C(=O)NNS(=O)(=O)c2ccc(C)cc2)cc1,50µM*,20µM*,-7%,33%,9%
CNC(=O)c1ccc(NC(=O)Cc2ccc(S(=O)(=O)N3CCOCC3)s2)cc1,-17%,45µM*,x,13%,3%
CC1(C)CC2(CCO1)OC(=O)CC2C(=O)Nc1ccc(Br)cc1 (centres undefined),0%,0%,12%,26%,-2%
Cc1ccc(-c2nnc(SCC(=O)Nc3ccc(S(=O)(=O)N4CCCCCC4)cc3)o2)cc1,21%,22%,-18%,22%,-1%
